Data on 32 compounds can be found in PubChem BioAssay.

A short description of one assay: probe aDKK1 binding to arrayed compounds – biochemical, biotinylated probe, 635/667 nm fluorescence, primary screen (AID 1099).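 Note: score merges 667nm spot fluorescence with signal to noise across triplicate slides; reference of the scale not given here.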 Particulars: small-molecule microarray, higher = more signal.
Turning to `O=C1CCCC=C1C(O)c1ccc([N+](=O)[O-])cc1` (configuration not stated), the composite z-score was -0.0341. As to `COC(=O)CC=C[C@@H](C)[C@@H](C=NOC(C)CN1CCCCc2nc(C)c(C)cc21)NS(=O)(=O)c1ccc(C)cc1` (some centres not stated), the composite z-score is -0.0704. The same measure, in the same setting: next, `CC(CCC(=O)OC[C@H]1O[C@H](C#Cc2ccccc2)C=C[C@@H]1Oc1ccc(C)cc1)=NOC(C)CN1CCCc2nc(C)c(C)cc21` (some centres not stated): -0.143. Turning to `CCN1C(=O)[C@H]2[C@H]3[C@H](O)[C@H](O)CC(=NO[C@H](C)c4cn([C@@H]5COC[C@H]5O)nn4)[C@@H]3CC[C@H]2C1=O`, the composite z-score was -0.19.

Turning to `COc1ccc(-c2cnnc(CCCn3ccnc3-c3ccccc3)n2)cc1`, the composite z-score was 0.0096.

The next assay is described as follows: probe aCHRDL2 binding to arrayed compounds – biochemical, biotinylated probe, 635/667 nm fluorescence, primary screen (AID 1100). Particulars: small-molecule microarray, higher = more signal.
Take `O=C1C=C[C@@H](O)[C@@H]2[C@@H]3C(=O)N(C4CCCCC4)C(=O)[C@@H]3CC[C@@H]12`: the composite z-score was -0.369. `C[C@@H]1CC[C@H]2C(=O)OC(Cc3ccccc3)CN2[C@H]1c1ccc(Br)cc1` (some centres not stated): the composite z-score was -0.312. Still for that read-out and setting: next, `O=C1[C@H]2[C@H]3[C@H](O)[C@H](O)CC(=NO[C@@H]4O[C@H](CO)[C@@H](O)[C@H](O)[C@H]4O)[C@H]3CC[C@H]2C(=O)N1c1ccc(F)cc1F`: 0.129. Still for that read-out and setting: then `COc1ccc(COC(=O)NN=C2C[C@@H](O)[C@@H](O)[C@@H]3[C@@H]4C(=O)N([C@@H](C)c5ccccc5)C(=O)[C@@H]4CC[C@H]23)cc1`, with 1.4; and `CC(=O)OC[C@H]1O[C@H](CC=NO[C@H](C)c2cn([C@@H]3COC[C@H]3O)nn2)C=C[C@@H]1OC(C)=O`, with -0.434; and `COc1ccc(O[C@H]2C=C[C@@H](c3ccccc3)O[C@@H]2CO)cc1`, with -0.116.

For `CCOC(=O)[C@H](Cc1ccccc1)NC(=O)CCC1CC(OC(=O)NCCc2ccc(F)cc2)CC2(CCCC(COC(=O)NCCOc3ccccc3)O2)O1` (some centres not stated), the composite z-score was -0.442. With `O=C1C[C@@H](O)[C@@H](O)[C@@H]2[C@@H]3C(=O)N(C4CCCCC4)C(=O)[C@@H]3CC[C@@H]12`, the composite z-score is -0.504. On the same count and under the same terms, next, `CC(CCN1CCCCc2nc(C)c(C)cc21)=NO[C@@H](C)c1cc(-c2c(C)cc(C)cc2C)no1`: 0.27. On the same count and under the same terms, next, `CCOC(=O)[C@H](CC(C)C)NC(=O)CCC1CC(OC(=O)NCc2ccc3c(c2)OCO3)CC2(CCCC(COC(=O)NCCOc3ccccc3)O2)O1` (some centres not stated): -0.537. On the same count and under the same terms, next, `C=CC[C@@H]1C=C[C@H](ON=C(C)CCN2CCCc3nc(C)c(C)cc32)[C@@H](CO)O1`: 0.331. For `O=C1CCCC=C1C(O)C1CCCCC1` (configuration not stated), the composite z-score was -0.476. Take `CO[C@H]1COC(=O)CC=C[C@H](C)[C@H](OC)COC(=O)[C@@H](C)NC(=O)CC=C[C@@H]1C`: the composite z-score was -1.19. Same read-out and setting: then `COC(=O)CC=C[C@@H](C)[C@@H](C=NOC[C@@H](C)[C@H](OCc1ccccc1)C(C)C)OC`, with -0.208. On the same count and under the same terms, then `CC(C)CON=C1C[C@@H](O)[C@@H](O)[C@@H]2[C@@H]3C(=O)N(C(C)(C)C)C(=O)[C@@H]3CC[C@@H]12`, with -1.35; and `CC1(C)O[C@H]2OC([C@H](O)CON3C(=O)c4ccccc4C3=O)[C@H](O)[C@H]2O1` (some centres not stated), with -0.562; and `CCOC(=O)CCN1C(=O)[C@H]2[C@H]3[C@H](O)[C@H](O)CC(=NNC(=O)OCC)[C@H]3CC[C@H]2C1=O`, with -0.799.

Consider `CCN(CC)CC(O)CN1CCCCc2nc(C)c(C)cc21` (configuration not stated), for which the composite z-score was -0.485. Still for that read-out and setting: next, `CC(C)=NO[C@@H](C)c1cn([C@H](CO)Cc2ccccc2)nn1`: -0.832; `O=C(NN=C1C[C@@H](O)[C@@H](O)[C@@H]2[C@@H]3C(=O)N(Cc4ccccc4)C(=O)[C@@H]3CC[C@H]12)OCc1ccccc1`: -0.47. Still for that read-out and setting: next, `CCOC(=O)CCN1C(=O)[C@H]2[C@H]3[C@H](O)[C@H](O)CC(=NOCC=C(C)CCC=C(C)C)[C@H]3CC[C@H]2C1=O`: -0.154; `CC(=O)OC[C@H]1O[C@@H](ON=C2[C@H]3CCn4c(=O)n(-c5ccccc5)c(=O)n4[C@H]3[C@H](O)[C@@H]3O[C@H]23)[C@H](OC(C)=O)[C@@H](OC(C)=O)[C@@H]1OC(C)=O`: -0.43. Still for that read-out and setting: next, `O=C1CCCC=C1C(O)COCc1ccccc1` (configuration not stated): -0.344. With `C[C@H]1CC[C@@H](C(=O)O)N[C@@H]1c1cccc(N2CCCC2=O)c1`, the composite z-score is -0.496.

In the case of `COC(=O)[C@H](C)NC(=O)CCC1CC(OC(=O)NCc2ccc3c(c2)OCO3)CC2(CCCC(COC(=O)NCCCN3CCCC3=O)O2)O1` (some centres not stated), the composite z-score is -0.189.

Consider `CC(C)(C)N1C(=O)[C@H]2[C@@H]3C(=CC[C@H]2C1=O)C(=O)[C@H]1O[C@H]1[C@H]3O`, for which the composite z-score was -0.779.

Regarding `CCOC(=O)NN=C1C[C@@H](O)[C@@H](O)[C@@H]2[C@@H]3C(=O)N(C[C@@H]4CCCO4)C(=O)[C@@H]3CC[C@H]12`, the composite z-score is -0.317.
